The entries come from a sample that favours hits as a whole.
Pf apPOL inh – Pf-apPOL inhibitors, biochemical, fluorescence | Plasmodium falciparum apicoplast DNA polymerase (apPOL) | Recombinant Pf-apPOL, molecular beacon fluorescence, 1.5 h | inhibition, % at 10 µM | 0.25% of 210,000 active | AID 1794808, 2022
mHTT-CaM PPI inh – mutant huntingtin-calmodulin interaction inhibitors – biochemical, AlphaScreen, primary screen; P42858; AlphaScreen His-mHTT/GST-CaM binding, luminescence; inhibition, % at 15 µM; 3.6% of 190,000 active; AID 1671202, 2021;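 further: 0% = both proteins with DMSO and 100% = one protein alone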
Starred values were filed as active, the others as inactive; x = no result shown. No stated cut-off is given here; in the data, active means inhibition above about 50%; inactive means the rest.

SMILES | Pf apPOL inh | mHTT-CaM PPI inh
O=C1NC(=O)/C(=C/c2ccc(OCc3ccc(C(=O)O)cc3)cc2)N1 | -5 | 6
COc1ccc(C2CC(=O)Oc3c(C(CCN4CCCC(C)C4)c4cc(OC)c(OC)c(OC)c4)c(OC)cc(OC)c32)cc1 (stereo unspecified) | -6 | 61*
COCCCNC(=O)C1CCCN(c2ncc(-c3cccc(F)c3)cn2)C1 (stereo unspecified) | -4 | -8
O=C1OC(c2cccs2)=N/C1=C/c1ccc(Cl)cc1Cl | -1 | 1
CCCN1c2ccccc2-c2c(ssc2=S)C1(C)C | x | 48
CC1CCCC(C)N1CC(O)COc1ccc(C23CC4CC(CC(C4)C2)C3)cc1 (stereo unspecified) | 0 | 100*
Cc1ccc(-n2c(=O)n(CC(=O)NC(C)C)c3cccnc32)cc1 | 1 | -2
CC1(C)CC(=C2C(=O)c3ccccc3C2=O)C=C2c3ccccc3C(=O)C21 (stereo unspecified) | 0 | 65*
Cc1cccc(CN2CCc3c(cc(C(=O)NCc4ccco4)n3C)C2)c1 | -4 | 57*
O=C(c1n[nH]c2c1CCCCCC2)N1CCc2c(nc3cc(-c4ccccc4)[nH]n3c2=O)C1 | 0 | 19
Cc1ccc(C2NC(=O)N(C)C3=C2C(=O)N(CC(C)C)C3)c(C)c1 (stereo unspecified) | -1 | 6
Cc1ccc2[nH]cc(CCN3CC(C(=O)Nc4ccccc4Cl)CC3=O)c2c1 (stereo unspecified) | 3 | 45
CC(C)NC(=O)N1CC(c2nc(-c3ccccc3)no2)C2(CCOCC2)C1 (stereo unspecified) | -8 | 3
CCc1ccc(NC(=O)c2c(C)sc3c(=O)n(CC4CC4)cnc23)cc1 | 3 | 35
Cc1ccccc1NC(=O)N1CC2CCCN2c2ccccc21 (stereo unspecified) | -2 | 61*
O=C(Cn1cnc2scc(-c3ccccc3)c2c1=O)NCc1ccco1 | -9 | 19
CC(=O)N1N=C(c2c(-c3ccccc3)c3cc(Cl)ccc3[nH]c2=O)CC1c1ccccc1Cl (stereo unspecified) | -2 | 93*
CC(C)NC(=O)Cn1ccc2ccc(N3CCOCC3)nc21 | 0 | 2
O=C(CN1CCN(Cc2ccccc2)CC1)N1CCCc2c1c(=O)oc1ccc(O)cc21 | 3 | 57*
Cc1ccc(N2COc3ccc(Br)cc3C2)cc1 | 1 | 73*
COc1cccc(C=C2Oc3c(ccc4c3CN(Cc3ccccn3)CO4)C2=O)c1OC | -92 | 100*
O=C(CSc1cn(Cc2ccc(Cl)cc2)c2ccccc12)Nc1ccc2c(c1)OCO2 | -3 | 64*
CCc1[nH]c2ccccc2c1C | -11 | 50*
COc1ccc(OC)c(NC(=O)C2CCCN(C(=O)c3ccc(Cl)cc3)C2)c1 (stereo unspecified) | -5 | 33
Cc1noc(-c2ccnc(SCC(=O)Nc3cccc(C(F)(F)F)c3)c2)n1 | 0 | -24
SMILES | Pf apPOL inh | mHTT-CaM PPI inh
O=S(=O)(c1ccccc1)N1N=C(c2cccs2)CC1c1ccc(Br)cc1 (stereo unspecified) | -54 | -4
Fc1cccc(CN2CCCCC2c2nncn2CC2CC2)c1 (stereo unspecified) | -4 | -2
Nc1c(C(=O)C23CC4CC(CC(C4)C2)C3)sc2sc3c(O)cc(=O)[nH]c3c12 | x | 52*
CCn1ccc2oc(C)c(C(=O)N3CCN(C4CCCCC4)CC3)c2c1=O | 1 | 18
Cc1ccc(C)c(CN2C(=O)C3(OCCCO3)c3ccccc32)c1 | -7 | -22
O=S(=O)(Cc1ccccc1Cl)NCCN1CCN(c2ccc(F)cc2)CC1 | -7 | -9
COc1ccc(NS(=O)(=O)c2c(C)cc(C)c([N+](=O)[O-])c2C)cc1 | 4 | 7
N#Cc1ccc(-c2ccccc2)[nH]c1=O | -8 | 4
O=C(CNS(=O)(=O)Cc1ccccc1)N1CCOC(c2ccccc2)C1 (stereo unspecified) | -2 | -10
COCCNC(=O)N1CCC2(CC1)Nc1cc(F)ccc1-n1cccc12 | 6 | 36
O=C(c1ccc(Cl)cc1)N(c1ccc(Cl)cc1)C1C=CS(=O)(=O)C1 (stereo unspecified) | 0 | 1
CC(C)(C)NC(=S)NC1CC1 | -5 | x
CC(C)C(=O)N1CCc2c(nc3cc(-c4ccccc4Cl)[nH]n3c2=O)C1 | -1 | 12
CCOC(=O)c1c(SC)nc2ccc(Cl)cc2c1Oc1ccccc1 | -10 | x
CCc1onc(C)c1C1CCCN1Cc1ccc(N(CC)CC)cc1 (stereo unspecified) | 0 | 67*
Cc1cc(N)n(Cc2ccccc2)n1 | -2 | -5
COc1cc(/C=C2\C(=O)NC(=O)N(c3ccc(Br)cc3)C2=O)c([N+](=O)[O-])cc1OC | -14 | 12
